Source: PubChem BioAssay (NCATS)
Several values for one entry are separate records, joined by “and”; a condition that tells them apart may be missing. Equal entries are not always repeated. Records with an inconclusive call do not appear. Activity calls are given as the source filed them. Unless noted, calls come from the whole dose curve; as a rule, active = well fitted curve in the direction sought with a large enough effect; inconclusive = small, poorly fitted or top-dose-only effect, or another doubt; inactive = no such curve, though single readings can be large; an effect the other way counts as inactive or inconclusive.

Legend:
[1] = qHTS assay for small molecule disruptors of the mitochondrial membrane potential - 1 hr assay (AID 651754; calls by dose curve; note: % is set by controls: 0 for no effect and ±100 for the full control effect; nearly all actives have a fitted effect of over 35% in size)
How it was run: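 Mitochondrial potential in living HepG2 cells after 1 hr compound treatment at 37C was read with Mito-MPS dye added for a further 30 min. Red aggregate and green monomer fluorescence were measured; loss of potential leaves dye as cytoplasmic monomers.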

[2] = qHTS assay for small molecule disruptors of the mitochondrial membrane potential - 5 hr assay (AID 651755; calls by dose curve; note: % is set by controls: 0 for no effect and ±100 for the full control effect; nearly all actives have a fitted effect of over 40% in size)
How it was run: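 Read-out: ratiometric Mito-MPS fluorescence, green monomer (ex 490/em 535) vs red mitochondrial aggregate (ex 540/em 590). HepG2 cells treated 5 hr at 37C before 30 min dye loading.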

[3] = molecular target: Tumor necrosis factor (Homo sapiens) (UniProt P01375); experiment: qHTS assay to identify small molecules that stimulate Tumor Necrosis Factor-alpha (TNF-alpha) secretion (AID 651757; active = well fitted curve in the direction sought with a large enough effect in the signal ratio; the % refers to the signal ratio; note: 0% is about no effect)
Tumor necrosis factor (Homo sapiens), sequence (P01375 whole entry, looked up): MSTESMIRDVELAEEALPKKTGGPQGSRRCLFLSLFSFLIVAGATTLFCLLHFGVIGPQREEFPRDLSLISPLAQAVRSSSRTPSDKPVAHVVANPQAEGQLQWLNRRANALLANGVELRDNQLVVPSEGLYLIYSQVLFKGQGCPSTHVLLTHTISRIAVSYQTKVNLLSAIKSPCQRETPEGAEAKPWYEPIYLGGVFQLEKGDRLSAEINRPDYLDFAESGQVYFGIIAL
How it was run: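 Secreted TNF-alpha quantified by TR-FRET sandwich of two labeled anti-TNF-alpha antibodies, incubated 3 hr at room temperature. Preceded by 17 hr, 37 C compound treatment of THP-1 cells at 3000 cells/well.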

[4] = qHTS assay for environmental chemicals that activate the Aryl hydrocarbon Receptor (AhR) signaling pathway (AID 651777); settings: 1A2-DRE human hepatoma cells, luciferase, 24 h; activation: hits give high values; note: % of control where 0% means no effect; nearly all actives have a fitted effect of over 15% in size
How it was run: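 Luminescence (One-Glo, 30 min, room temperature) reports AhR-driven luciferase in stably transfected human hepatoma cells bearing DRE and CYP1A2 promoter. Cells (1,200/well) were treated with compound for 24 hr at 37 C in qHTS format.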

[5] = molecular target: Peroxisome proliferator-activated receptor alpha (Homo sapiens) (UniProt Q07869); experiment: qHTS assay for small molecule agonists of the peroxisome proliferator-activated receptor alpha (PPARalpha) signaling pathway (AID 651778); settings: PathHunter PPARalpha complementation, chemiluminescence, 6 h; max response: hits give high values; note: potency is the fitted concentration of half-maximal effect
Peroxisome proliferator-activated receptor alpha (Homo sapiens), sequence (Q07869 whole entry, looked up, the tested form may be a part): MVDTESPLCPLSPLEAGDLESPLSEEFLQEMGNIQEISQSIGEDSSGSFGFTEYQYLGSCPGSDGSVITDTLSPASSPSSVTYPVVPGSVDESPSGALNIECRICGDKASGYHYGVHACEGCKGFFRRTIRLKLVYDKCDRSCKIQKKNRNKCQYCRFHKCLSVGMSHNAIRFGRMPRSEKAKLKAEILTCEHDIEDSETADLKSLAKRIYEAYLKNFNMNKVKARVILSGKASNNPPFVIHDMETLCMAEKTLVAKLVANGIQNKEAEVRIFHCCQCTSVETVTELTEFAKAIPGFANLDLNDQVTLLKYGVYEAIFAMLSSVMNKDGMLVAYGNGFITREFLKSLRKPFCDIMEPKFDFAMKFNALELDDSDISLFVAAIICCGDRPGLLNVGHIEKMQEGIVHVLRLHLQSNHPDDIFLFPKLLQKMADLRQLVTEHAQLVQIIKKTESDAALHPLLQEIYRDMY
How it was run: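 Enzyme-fragment complementation assay in which ligand-bound PPARalpha translocates and forms an active enzyme that generates chemiluminescence. Cells were plated overnight, exposed to compound for 6 hr at 37 C, and then given detection reagent for 60 min at room temperature.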

[6] = molecular target: Nuclear receptor ROR-gamma (Homo sapiens) (UniProt P51449); experiment: qHTS assay for small molecule antagonists of the retinoid-related orphan receptor gamma (ROR-gamma) signaling pathway (AID 651802);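 note: CHO cells with doxycycline-induced ROR-gamma expression; luciferase reporter luminescence driven by ROR response element; series mostly up to about 92 µM; % is set by controls: 0 for no effect and ±100 for the full control effect; nearly all actives have a fitted effect of over 60% in size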
Nuclear receptor ROR-gamma (Homo sapiens), sequence (P51449 whole entry, looked up): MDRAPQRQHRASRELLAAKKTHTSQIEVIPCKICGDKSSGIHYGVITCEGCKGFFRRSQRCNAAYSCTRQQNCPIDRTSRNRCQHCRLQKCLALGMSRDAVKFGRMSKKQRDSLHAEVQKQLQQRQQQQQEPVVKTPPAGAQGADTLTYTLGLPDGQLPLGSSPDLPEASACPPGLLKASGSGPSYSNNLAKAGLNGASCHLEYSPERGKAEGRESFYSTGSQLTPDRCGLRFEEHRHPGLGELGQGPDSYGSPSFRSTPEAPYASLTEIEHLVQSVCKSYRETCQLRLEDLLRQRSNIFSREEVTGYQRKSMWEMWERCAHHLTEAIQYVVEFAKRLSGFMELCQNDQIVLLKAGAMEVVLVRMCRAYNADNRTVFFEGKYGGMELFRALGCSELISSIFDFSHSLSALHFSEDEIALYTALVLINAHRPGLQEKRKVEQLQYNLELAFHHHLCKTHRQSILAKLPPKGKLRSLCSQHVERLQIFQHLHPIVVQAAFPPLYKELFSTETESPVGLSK
How it was run: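 Luminescence (One-Glo, 30 min RT) measured 16 h after compound addition and doxycycline induction at 37C. Reporter: RORE-luciferase under TET-inducible ROR-gamma in CHO cells.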

[7] = qHTS assay for small molecule agonists of the antioxidant response element (ARE) signaling pathway measured by Nrf2-dependant transcriptional activity (AID 720636; active = well fitted curve in the direction sought with a large enough effect in the repeat runs; an effect the other way counts as inactive or inconclusive; note: % of control where 0% means no effect)
How it was run: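 Nrf2-dependent transcription read as ONE-Glo luciferase signal from ARE-luc HepG2 reporter cells after 16 hr compound treatment at 37 C, 5% CO2, in assay medium with 1% dialyzed FBS.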

[8] = qHTS assay for small molecule antagonists of the retinoid-related orphan receptor gamma (ROR-gamma) signaling pathway - cell viability counter screen (AID 720652; active = well fitted curve in the direction sought with a large enough effect in the repeat runs; an effect the other way counts as inactive or inconclusive;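 note: CHO reporter cells with doxycycline-induced ROR-gamma expression; series mostly up to about 92 µM; compound exposure lasted 16 hr before ATP read; % is set by controls: 0 for no effect and ±100 for the full control effect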)
How it was run: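 Cytotoxicity counter screen: intracellular ATP (CellTiter-Glo luminescence) measured in the doxycycline-induced CHO RORE-luciferase reporter line after 16 hr compound exposure at 37 C, 5% CO2.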

[9] = qHTS assay for small molecule agonists of the antioxidant response element (ARE) signaling pathway measured by Nrf2-dependant transcriptional activity - cell viability counter screen (AID 720653; active = well fitted curve in the direction sought with a large enough effect in the repeat runs; an effect the other way counts as inactive or inconclusive; note: % is set by controls: 0 for no effect and ±100 for the full control effect); settings: ARE-bla HepG2 viability, CellTiter-Glo ATP luminescence, 16 h; max response: hits give low values
How it was run: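 ARE-bla HepG2 cells treated with compounds for 16 h at 37C; this counter screen measures viability as intracellular ATP by CellTiter-Glo luminescence after 30 min at room temperature.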

[10] = qHTS assay for cell viability of the p53RE-bla HCT-116 cell line (AID 743292); note: % is set by controls: 0 for no effect and ±100 for the full control effect; nearly all actives have a fitted effect of over 55% in size
How it was run: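 ATP-based luminescent viability (CellTiter-Glo, 30 min RT) after 16 h compound treatment at 37 C of p53RE-bla HCT-116 cells, seeded at 4,000 cells/well and rested 5 h before dosing.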

[11] = Viability counterscreen for antagonist of constitutive androstane receptor (CAR) against the NCATS DSHEA and TCM libraries (AID 1794837);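 note: compound exposure lasted 24 h before viability reading; 0% is about no effect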
How it was run: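 Cells: HepG2 line carrying CYP2B6 reporter and hCAR, seeded and attached 5 h. Then pin-transferred test substances plus agonist CITCO at 48 uM final; 24 h incubation; fluorogenic viability reagent, 1 h.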

[12] = Viability counterscreen for agonist of constitutive androstane receptor (CAR) against the NCATS DSHEA and TCM libraries (AID 1794838);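 note: HepG2 cells with CYP2B6 reporter and hCAR plus 0.75 µM PK11195 antagonist; 0% is about no effect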
How it was run: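 Cell health was measured as CellTiter-Fluor signal in HepG2-CYP2B6-hCAR cells treated for 24 h with substances alongside the hCAR antagonist PK11195 (0.75 uM final).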

[13] = molecular target: Nuclear receptor subfamily 1 group I member 3 (Homo sapiens) (UniProt Q14994); experiment: Primary qHTS for agonist of constitutive androstane receptor (CAR) against the NCATS DSHEA and TCM libraries (AID 1794839);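 note: HepG2 cells expressing human CAR with a CYP2B6 reporter plus PK11195 antagonist; 0% is about no effect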
Nuclear receptor subfamily 1 group I member 3 (Homo sapiens), sequence (Q14994 whole entry, looked up): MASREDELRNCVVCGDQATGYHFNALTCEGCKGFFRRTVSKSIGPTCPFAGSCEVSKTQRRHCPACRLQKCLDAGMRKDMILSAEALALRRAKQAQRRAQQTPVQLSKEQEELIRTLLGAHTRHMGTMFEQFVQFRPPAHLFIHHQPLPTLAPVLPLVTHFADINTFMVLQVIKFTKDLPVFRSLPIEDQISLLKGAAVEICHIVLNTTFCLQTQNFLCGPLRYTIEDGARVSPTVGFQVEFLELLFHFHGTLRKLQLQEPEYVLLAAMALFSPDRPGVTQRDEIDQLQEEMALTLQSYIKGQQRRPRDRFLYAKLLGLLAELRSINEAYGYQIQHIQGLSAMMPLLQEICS
How it was run: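 qHTS, agonist mode: HepG2-CYP2B6-hCAR, 2,500 cells/well, 5 h attach; cpds + PK11195 0.75 µM final; 24 h, 37 °C, 5% CO2. Readouts: CellTiter-Fluor (405/540 nm), then ONE-Glo luminescence.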

[14] = HepG2 viability counterscreen (readout 2: ATP content) against the NCATS DSHEA and TCM libraries (AID 1794840); note: 0% is about no effect
How it was run: (§1)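 Same wells read twice: first fluorescence from cleaved GF-AFC substrate (25 uM final, 30 min, 37C) for live-cell protease, then CellTiter-Glo luminescence after 30 min at room temperature for ATP. HepG2 cells were exposed ~24 h to substances.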

[15] = HepG2 viability counterscreen (readout 1: protease activity) against the NCATS DSHEA and TCM libraries (AID 1794841);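 note: cells exposed to compounds for about 24 h before the protease read; 0% is about no effect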
How it was run: as §1

[16] = molecular target: Cytochrome P450 3A4 (Homo sapiens) (UniProt P08684); experiment: qHTS for inhibitors of CYP3A4 against the NCATS DSHEA and TCM libraries (AID 1919971);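 note: % is set by controls: 0 for no effect and ±100 for the full control effect; inhibition lowers luminescence from luciferin made by CYP3A4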
Cytochrome P450 3A4 (Homo sapiens), sequence (P08684 whole entry, looked up, canonical isoform): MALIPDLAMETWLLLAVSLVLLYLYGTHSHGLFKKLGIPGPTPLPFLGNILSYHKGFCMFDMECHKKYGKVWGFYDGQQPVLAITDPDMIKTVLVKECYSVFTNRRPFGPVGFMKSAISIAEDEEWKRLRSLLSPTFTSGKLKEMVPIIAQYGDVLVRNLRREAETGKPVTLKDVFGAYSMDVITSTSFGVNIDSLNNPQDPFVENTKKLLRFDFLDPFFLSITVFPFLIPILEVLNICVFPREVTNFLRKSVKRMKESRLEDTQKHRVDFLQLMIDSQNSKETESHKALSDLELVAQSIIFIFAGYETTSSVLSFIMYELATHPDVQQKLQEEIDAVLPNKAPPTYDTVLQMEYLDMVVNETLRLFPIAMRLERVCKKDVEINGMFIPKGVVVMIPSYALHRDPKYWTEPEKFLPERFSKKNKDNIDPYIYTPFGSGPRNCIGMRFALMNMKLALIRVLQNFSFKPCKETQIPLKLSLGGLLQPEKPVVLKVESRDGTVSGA
How it was run: (§2)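 Each CYP isoform and its pro-luciferin substrate, at isoform-specific final concentrations, were preincubated 15 min at RT with substances. NADPH regeneration solution (1x) started a 30-45 min reaction, and P450-Glo luminescence was read.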

[17] = molecular target: Cytochrome P450 2D6 (Homo sapiens) (UniProt P10635); experiment: qHTS for inhibitors of CYP2D6 against the NCATS DSHEA and TCM libraries (AID 1919972); note: % is set by controls: 0 for no effect and ±100 for the full control effect
Cytochrome P450 2D6 (Homo sapiens), sequence (P10635 whole entry, looked up): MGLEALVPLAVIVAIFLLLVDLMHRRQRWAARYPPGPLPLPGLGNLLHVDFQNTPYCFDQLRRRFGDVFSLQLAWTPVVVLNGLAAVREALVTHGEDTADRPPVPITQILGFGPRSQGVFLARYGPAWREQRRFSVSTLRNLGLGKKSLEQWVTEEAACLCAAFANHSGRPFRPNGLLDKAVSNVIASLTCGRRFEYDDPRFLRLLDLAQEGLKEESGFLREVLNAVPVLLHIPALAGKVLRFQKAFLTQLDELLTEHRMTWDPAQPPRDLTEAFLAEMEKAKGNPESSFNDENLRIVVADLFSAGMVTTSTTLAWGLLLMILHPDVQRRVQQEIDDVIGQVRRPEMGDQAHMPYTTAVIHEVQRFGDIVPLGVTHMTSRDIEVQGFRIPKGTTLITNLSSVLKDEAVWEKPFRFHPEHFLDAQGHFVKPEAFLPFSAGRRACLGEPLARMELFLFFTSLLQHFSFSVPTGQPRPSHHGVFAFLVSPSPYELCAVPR
How it was run: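 CYP2D6 enzyme with pro-luciferin substrate in manufacturer buffer (typically 100 mM KPO4), preincubated 15 min RT with substances (most at 19.5 nM upward); NADPH regeneration system (1x) started 30–45 min RT reaction; P450-Glo luminescence read after 30 min; quinidine as intraplate control.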

[18] = molecular target: Cytochrome P450 2C19 (Homo sapiens) (UniProt P33261); experiment: qHTS for inhibitors of CYP2C19 against the NCATS DSHEA and TCM libraries (AID 1919974);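 note: luminescence from luciferin released by CYP2C19 oxidation of a pro-luciferin substrate; % is set by controls: 0 for no effect and ±100 for the full control effect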
Cytochrome P450 2C19 (Homo sapiens), sequence (P33261 whole entry, looked up): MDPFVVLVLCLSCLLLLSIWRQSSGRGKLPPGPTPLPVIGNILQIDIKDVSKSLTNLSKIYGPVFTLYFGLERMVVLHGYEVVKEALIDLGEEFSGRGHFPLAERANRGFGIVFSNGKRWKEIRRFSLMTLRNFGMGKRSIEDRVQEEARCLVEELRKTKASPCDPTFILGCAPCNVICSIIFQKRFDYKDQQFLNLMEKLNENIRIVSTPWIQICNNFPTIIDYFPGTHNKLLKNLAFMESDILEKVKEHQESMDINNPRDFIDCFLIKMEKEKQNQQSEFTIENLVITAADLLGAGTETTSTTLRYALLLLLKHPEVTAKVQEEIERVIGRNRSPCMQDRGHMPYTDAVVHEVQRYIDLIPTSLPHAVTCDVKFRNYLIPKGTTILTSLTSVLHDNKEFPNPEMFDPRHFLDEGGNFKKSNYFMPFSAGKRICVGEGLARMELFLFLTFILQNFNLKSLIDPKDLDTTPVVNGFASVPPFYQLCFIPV
How it was run: as §2

[19] = KB-3-1 P-gp reporter qHTS against the NCATS DSHEA and TCM libraries (AID 1919975); note: 0% is about no effect
How it was run: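 KB-3-1 parental line, 1536-well qHTS: cells seeded, ~4 h attachment, pintool compound addition, ~72 h at 37C, then CellTiter-Glo, 30 min RT, luminescence. Concentration-response format.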

[20] = qHTS Counterscreen for compound interference against the NCATS DSHEA and TCM libraries (AID 1919978); settings: firefly luciferase detection reagent interference, luminescence;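 note: compounds preincubated with 1 µM D-luciferin or buffer before detection reagent; % of control where 0% means no effect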
How it was run: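 Compounds, titrated from 19.5 nM to 39.8 uM final, were pinned onto 1 uM D-luciferin or plain 100 mM potassium phosphate. After 15 min at room temperature, luciferin detection reagent was added for 30 min before the luminescence read.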

[21] = Dual reporter qHTS for agonist of Pregnane X Receptor (hPXR) against the NCATS DSHEA and TCM libraries: Fluorescence readout (AID 1920058); note: 0% is about no effect
How it was run: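 Viability readout (CellTiter-Fluor, 405/540 nm, 1 h) from agonist-mode PXR dual reporter in hPXR-Luc HepG2 cells. Substances ~24 h, 37 °C, 5% CO2; rifampicin reference, tetraoctyl ammonium bromide cytotoxic control.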

[22] = molecular target: Nuclear receptor subfamily 1 group I member 2 (Homo sapiens) (UniProt O75469); experiment: Dual reporter qHTS for agonist of Pregnane X Receptor (hPXR) against the NCATS DSHEA and TCM libraries: Luminescence readout (AID 1920059); note: 0% is about no effect
Nuclear receptor subfamily 1 group I member 2 (Homo sapiens), sequence (O75469 whole entry, looked up): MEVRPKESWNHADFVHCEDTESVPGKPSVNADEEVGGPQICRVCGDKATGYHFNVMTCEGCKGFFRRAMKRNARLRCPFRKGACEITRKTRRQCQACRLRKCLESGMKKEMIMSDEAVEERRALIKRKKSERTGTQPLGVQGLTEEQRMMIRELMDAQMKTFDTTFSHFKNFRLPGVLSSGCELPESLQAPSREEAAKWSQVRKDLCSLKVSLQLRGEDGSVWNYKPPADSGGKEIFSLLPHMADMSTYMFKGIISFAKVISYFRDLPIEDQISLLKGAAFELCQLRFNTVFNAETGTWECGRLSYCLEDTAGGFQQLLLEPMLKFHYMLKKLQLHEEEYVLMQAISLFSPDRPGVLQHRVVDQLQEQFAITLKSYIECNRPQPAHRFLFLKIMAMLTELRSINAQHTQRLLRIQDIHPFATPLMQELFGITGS
How it was run: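 hPXR-Luc HepG2 cells, 2000/well in 5% charcoal-stripped FBS medium, attached 5 h, then exposed 24 h at 37C to compounds. Viability by CellTiter-Fluor, then luciferase luminescence with ONE-Glo.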

[23] = molecular target: Nuclear receptor subfamily 1 group I member 2 (Homo sapiens) (UniProt O75469); experiment: Dual reporter qHTS for antagonist of Pregnane X Receptor (hPXR) against the NCATS DSHEA and TCM libraries: Luminescence Readout (AID 1920060);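 note: HepG2 cells carrying hPXR luciferase reporter stimulated with rifampicin at 2 µM; 0% is about no effect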
How it was run: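 HepG2 hPXR-Luc, 2000 cells/well, charcoal-stripped FBS medium; 5 h attach; RIF 2 uM final; 24 h 37C/5% CO2; CellTiter-Fluor 1 h, fluor 405/540; ONE-Glo 30 min RT, lum.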

[24] = molecular target: Nuclear receptor subfamily 1 group I member 2 (Rattus norvegicus) (UniProt Q9R1A7); experiment: qHTS assay for small molecule activators of the rat pregnane X receptor (rPXR) signaling pathway (AID 651751; call rule not given here; note: 0% is about no effect); settings: rPXR reporter cells, luciferase (One-Glo), 24 h
Nuclear receptor subfamily 1 group I member 2 (Rattus norvegicus), sequence (Q9R1A7 whole entry, looked up): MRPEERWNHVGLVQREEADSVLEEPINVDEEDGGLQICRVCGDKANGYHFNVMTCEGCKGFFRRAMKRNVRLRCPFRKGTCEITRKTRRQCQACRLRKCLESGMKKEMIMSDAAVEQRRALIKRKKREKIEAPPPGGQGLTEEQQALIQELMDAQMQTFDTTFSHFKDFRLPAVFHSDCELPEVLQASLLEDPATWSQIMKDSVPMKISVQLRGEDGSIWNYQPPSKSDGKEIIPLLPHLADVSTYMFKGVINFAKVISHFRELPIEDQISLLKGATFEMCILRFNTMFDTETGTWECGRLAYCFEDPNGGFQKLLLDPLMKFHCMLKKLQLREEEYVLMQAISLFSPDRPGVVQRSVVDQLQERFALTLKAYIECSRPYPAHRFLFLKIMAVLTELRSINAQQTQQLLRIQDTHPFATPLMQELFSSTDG

[25] = qHTS assay for small molecule activators of the human pregnane X receptor (PXR) signaling pathway (AID 720659; call rule not given here; note: 0% is about no effect)

CCCCCCCCCCCCCC(=O)O
active: Potency [5] 22.4 µM
inactive: Potency [1] | Potency [2] | outcome [3] | activation [4] -0.758% and 0.233% | Potency [6] | Potency [7] | Potency [8] | max response [9] 1.31% and -9.4% | Potency [10] | outcome [11] | outcome [12] | Potency [13] | outcome [14] | outcome [15] | Potency [16] | Potency [17] | Potency [18] | outcome [19] | max response [20] -1.78% | outcome [21] | Potency [22] | outcome [23] | max response [24] -0.081% and -5.28% | outcome [25]
